Laboratory results from PubChem BioAssay (EPA / NIEHS).
The source made the active and inactive calls. How the source made its calls: active means hit-call score of the fitted dose curve at least 0.9, where 1 is the maximum; inactive means score below 0.9.

Tests used:
Details in all cases: mRNA level, 48 h; actives raise or lower the signal
[1] = read-out: Forkhead box O3 (FOXO3), FOXO3 (gene 2309); test: LTEA_HepaRG_FOXO3: Life Technologies and Expression Analysis (LTEA) Assay for Forkhead box O3 (FOXO3) using HepaRG (AID 2283459)
Procedure, shortened: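 Differentiated human HepaRG cells, 48 h post-plating, exposed in duplicate for 48 h in serum-free induction medium; 8-point half-log series from 100 uM in 0.5% DMSO. FOXO3 mRNA by TaqMan qRT-PCR, normalized to ACTB/GAPDH/POLR2A; bidirectional fit versus DMSO.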

[2] = read-out: ABC Transporter (ABCB1), ABCB1 (gene 5243); test: LTEA_HepaRG_ABCB1: Life Technologies and Expression Analysis (LTEA) Assay for ABC Transporter (ABCB1) using HepaRG (AID 2283460)
Procedure, shortened: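 HepaRG cells exposed in duplicate for 48 h in serum-free induction medium to eight half-log concentrations up to 100 uM in 0.5% DMSO. ABCB1 mRNA quantified by qRT-PCR, normalised to ACTB, GAPDH and POLR2A; fitted bidirectionally versus DMSO.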

[3] = read-out: growth arrest and DNA damage 45 (GADD45B), GADD45B (gene 4616); test: LTEA_HepaRG_GADD45B: Life Technologies and Expression Analysis (LTEA) Assay for growth arrest and DNA damage 45 (GADD45B) using HepaRG (AID 2283461)
Procedure, shortened: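 qRT-PCR read-out (Fluidigm TaqMan, housekeeping-normalized) of mRNA change in human HepaRG cells after 48 h chemical exposure; 8-point curve, top 100 uM, half-log steps, 0.5% DMSO vehicle; gain or loss fitted relative to DMSO baseline.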

[4] = read-out: ABC Transporter (ABCC3), ABCC3 (gene 8714); test: LTEA_HepaRG_ABCC3: Life Technologies and Expression Analysis (LTEA) Assay for ABC Transporter (ABCC3) using HepaRG (AID 2283462)
Procedure, shortened: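 qRT-PCR read-out of ABCC3 transcript, normalized to three housekeeping genes (ACTB, GAPDH, POLR2A), after 48 h chemical exposure of human HepaRG cells. Eight half-log concentrations, highest 100 uM, in 0.5% DMSO; gain or loss fitted relative to DMSO baseline.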

[5] = read-out: ABC Transporter (ABCB11), ABCB11 (gene 8647); test: LTEA_HepaRG_ABCB11: Life Technologies and Expression Analysis (LTEA) Assay for ABC Transporter (ABCB11) using HepaRG (AID 2283463)
Procedure, shortened: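 Differentiated human HepaRG cells in serum-free induction medium, dosed in duplicate for 48 h. Eight-point half-log series from 100 uM in 0.5% DMSO; ABCB11 mRNA by qRT-PCR, normalized to ACTB, GAPDH, POLR2A, fitted bidirectionally versus DMSO.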

[6] = read-out: ABC Transporter (ABCC2), ABCC2 (gene 1244); test: LTEA_HepaRG_ABCC2: Life Technologies and Expression Analysis (LTEA) Assay for ABC Transporter (ABCC2) using HepaRG (AID 2283464)
Procedure, shortened: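 qRT-PCR (TaqMan, Fluidigm array) read-out of ABCC2 mRNA, normalized to three housekeeping genes. Differentiated HepaRG cells were treated 48 h in serum-free induction medium with 8-point half-log series from 100 uM in 0.5% DMSO; curves fitted bidirectionally relative to DMSO.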

[7] = read-out: ATP-citrate lyase (ACLY), ACLY (gene 47); test: LTEA_HepaRG_ACLY: Life Technologies and Expression Analysis (LTEA) Assay for ATP-citrate lyase (ACLY) using HepaRG (AID 2283466)
Procedure, shortened: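 Differentiated HepaRG cells exposed 48 h in serum-free induction medium to eight half-log concentrations up to 100 uM in 0.5% DMSO, duplicates. Transcript measured by Fluidigm TaqMan qRT-PCR, normalized to ACTB, GAPDH, POLR2A; bidirectional fit versus DMSO.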

[8] = read-out: Peroxisomal acyl-coenzyme A oxidase 1 (ACOX1) gene, ACOX1 (gene 51); test: LTEA_HepaRG_ACOX1: Life Technologies and Expression Analysis (LTEA) Assay for Peroxisomal acyl-coenzyme A oxidase 1 (ACOX1) gene using HepaRG (AID 2283467)
Procedure, shortened: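 HepaRG cells, plated 48 h then switched to serum-free induction medium, were exposed in duplicate for 48 h to 8-point half-log concentrations up to 100 uM in 0.5% DMSO. ACOX1 mRNA was measured by qRT-PCR, normalized to ACTB/GAPDH/POLR2A, and fitted bidirectionally versus DMSO.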

[9] = read-out: Alkaline Phosphatase, Placental (ALPP) gene, ALPP (gene 250); test: LTEA_HepaRG_ALPP: Life Technologies and Expression Analysis (LTEA) Assay for Alkaline Phosphatase, Placental (ALPP) gene using HepaRG (AID 2283468)
Procedure, shortened: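 qRT-PCR readout of ALPP mRNA (Fluidigm TaqMan), normalized to ACTB/GAPDH/POLR2A, after 48 h chemical exposure of HepaRG cells; 8-point half-log series, top 100 uM, 0.5% DMSO vehicle. Bidirectional curve fit versus DMSO baseline.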

[10] = read-out: Bcl-2 (BAD) gene, BAD (gene 572); test: LTEA_HepaRG_BAD: Life Technologies and Expression Analysis (LTEA) Assay for Bcl-2 (BAD) gene using HepaRG (AID 2283469)
Procedure, shortened: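 Differentiated HepaRG cells were exposed in duplicate in 0.5% DMSO for 48 h to eight-point half-log concentrations up to 100 uM. BAD mRNA was measured by Fluidigm TaqMan qRT-PCR, normalized to ACTB, GAPDH and POLR2A, and fitted bidirectionally against DMSO.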

[11] = read-out: Bcl-2 (BAX) gene, BAX (gene 581); test: LTEA_HepaRG_BAX: Life Technologies and Expression Analysis (LTEA) Assay for Bcl-2 (BAX) gene using HepaRG (AID 2283470)
Procedure, shortened: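 Concentration-response endpoint fitted in both directions relative to 0.5% DMSO vehicle. Human HepaRG cultures receive test chemicals for 48 h at up to 100 uM; BAX mRNA is quantified by qRT-PCR against housekeeping genes.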

[12] = read-out: adenosine kinase (ADK) gene, ADK (gene 132); test: LTEA_HepaRG_ADK: Life Technologies and Expression Analysis (LTEA) Assay for adenosine kinase (ADK) gene using HepaRG (AID 2283471)
Procedure, shortened: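 Following 48 h exposure of HepaRG cells in 0.5% DMSO (top concentration 100 uM, duplicate wells), ADK mRNA induction or suppression was measured by qRT-PCR, normalised to ACTB/GAPDH/POLR2A, and fitted bidirectionally relative to vehicle.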

[13] = read-out: Alpha-fetoprotein (AFP) gene, AFP (gene 174); test: LTEA_HepaRG_AFP: Life Technologies and Expression Analysis (LTEA) Assay for Alpha-fetoprotein (AFP) gene using HepaRG (AID 2283472)
Procedure, shortened: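 After a 48 h plating period, cells are moved to serum-free induction medium and dosed in duplicate (100 uM maximum, half-log dilutions, 0.5% DMSO) for another 48 h. Total RNA goes to TaqMan qRT-PCR; AFP signal is housekeeping-normalized.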

BCL2L11 (gene 10018) = test: LTEA_HepaRG_BCL2L11: Life Technologies and Expression Analysis (LTEA) Assay for Bcl-2 (BCL2L11) gene using HepaRG (AID 2283473)
Procedure, shortened: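 HepaRG, 48 h exposure, 8-pt half-log series from 100 uM in 0.5% DMSO, duplicates; qRT-PCR (Fluidigm TaqMan) for BCL2L11, housekeeping-normalized; bidirectional curve fit relative to DMSO baseline.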

[14] = read-out: Apolipoprotein A-V (APOA5) gene, APOA5 (gene 116519); test: LTEA_HepaRG_APOA5: Life Technologies and Expression Analysis (LTEA) Assay for Apolipoprotein A-V (APOA5) gene using HepaRG (AID 2283474)
Procedure, shortened: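 HepaRG, 48 h chemical exposure in serum-free induction medium, 8-pt half-log series (top 100 uM), 0.5% DMSO vehicle, duplicates. Readout: APOA5 mRNA by qRT-PCR, housekeeping-normalized; bidirectional fit vs DMSO baseline.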

[15] = read-out: Apoptosis regulator Bcl-2 (Homo sapiens) (UniProt P10415); test: LTEA_HepaRG_BCL2: Life Technologies and Expression Analysis (LTEA) Assay for Bcl-2 gene using HepaRG (AID 2283475)
Procedure, shortened: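 Expression change of BCL2 mRNA in HepaRG after 48 h dosing, quantified by TaqMan qRT-PCR against three endogenous controls. Concentration-response used eight points up to 100 uM, vehicle 0.5% DMSO.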

[16] = read-out: Bcl-2 (BID) gene, BID (gene 637); test: LTEA_HepaRG_BID: Life Technologies and Expression Analysis (LTEA) Assay for Bcl-2 (BID) gene using HepaRG (AID 2283476)
Procedure, shortened: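 Gain or loss of BID expression is fitted relative to 0.5% DMSO vehicle. Human HepaRG liver cells received a 48 h chemical exposure over an eight-point concentration range.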

[17] = read-out: Cytochrome P450 (CYP24A1), CYP24A1 (gene 1591); test: LTEA_HepaRG_CYP24A1: Life Technologies and Expression Analysis (LTEA) Assay for Cytochrome P450 (CYP24A1) using HepaRG (AID 2283478)
Procedure, shortened: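 qRT-PCR read-out: CYP24A1 transcript levels normalized to three housekeeping genes, bidirectional curve fits against 0.5% DMSO baseline. Human HepaRG cells treated 48 h with chemicals at eight concentrations from 100 uM in half-log steps.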

Caspase-3 (Homo sapiens) = Caspase-3 (Homo sapiens) (UniProt P42574); test: LTEA_HepaRG_CASP3: Life Technologies and Expression Analysis (LTEA) Assay for cysteine-aspartic acid protease (CASP3) using HepaRG (AID 2283477)
Chain of Caspase-3 (Homo sapiens) (P42574 whole entry, looked up): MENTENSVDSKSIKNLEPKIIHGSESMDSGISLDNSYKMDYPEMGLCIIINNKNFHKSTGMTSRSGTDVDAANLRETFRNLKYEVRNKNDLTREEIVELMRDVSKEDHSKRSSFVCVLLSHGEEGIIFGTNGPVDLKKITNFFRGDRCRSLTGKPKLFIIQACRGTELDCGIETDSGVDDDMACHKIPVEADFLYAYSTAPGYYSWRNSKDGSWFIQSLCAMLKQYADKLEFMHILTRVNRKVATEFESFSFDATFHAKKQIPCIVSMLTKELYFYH
Procedure, shortened: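 HepaRG, 48 h exposure, 8 conc. (top 100 uM, half-log steps, duplicate), 0.5% DMSO vehicle; qRT-PCR of CASP3 transcript, housekeeping-normalised (ACTB/GAPDH/POLR2A); bidirectional curve fit vs DMSO baseline.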

Measured: AC50

Chain of Apoptosis regulator Bcl-2 (Homo sapiens) (P10415 whole entry, looked up): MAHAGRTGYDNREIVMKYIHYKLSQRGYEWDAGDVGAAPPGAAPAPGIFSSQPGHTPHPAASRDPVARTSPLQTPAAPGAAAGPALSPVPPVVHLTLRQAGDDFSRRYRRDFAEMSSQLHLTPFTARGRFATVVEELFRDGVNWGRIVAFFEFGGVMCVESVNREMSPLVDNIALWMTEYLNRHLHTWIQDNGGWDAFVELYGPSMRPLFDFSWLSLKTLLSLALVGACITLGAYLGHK

CC1(C)C(=O)N(Br)C(=O)N1Br
inactive: [1] | [2] | [3] | [4] | [5] | [6] | [7] | [8] | [9] | [10] | [11] | [12] | [13] | BCL2L11 (gene 10018) | [14] | [15] | [16] | [17]

CCc1cc(SCc2sc(-c3ccc(C(F)(F)F)cc3)nc2CN2CCN(c3ccc(OC)cc3)CC2)ccc1OCC(=O)O
inactive: [14] | [17]
active: [1] 93.5 µM | [2] 25 µM | [3] 92.7 µM | [4] 90.3 µM | [5] 8.6 µM | [6] 93.3 µM | [7] 93.4 µM | [8] 92.7 µM | [9] 6.34 µM | [10] 87 µM | [11] 97.2 µM | [12] 90.9 µM | [13] 7.69 µM | BCL2L11 (gene 10018) 89.4 µM | [15] 8.96 µM | [16] 0.206 µM

COc1ccc(-n2nc(C(F)F)cc2-c2ccc(S(C)=O)cc2)cc1 (stereo not drawn)
inactive: [1] | [2] | [3] | [4] | [7] | [8] | [9] | [10] | [11] | [12] | [13] | BCL2L11 (gene 10018) | [14] | [15] | [16] | [17]
active: [5] 17.3 µM | [6] 30.9 µM

Cc1ccc(S(=O)(=O)O)cc1C
inactive: [1] | [2] | [3] | [4] | [5] | [6] | [7] | [8] | [9] | [10] | [11] | [12] | [13] | BCL2L11 (gene 10018) | [14] | [15] | [16] | Caspase-3 (Homo sapiens) | [17]
